Data as given in PubChem BioAssay (Tox21).
Inconclusive results are not listed. Calls of active or inactive are those of the source. Unless noted, calls come from the whole dose curve; as a rule, active = well fitted curve in the direction sought with a large enough effect in the repeat runs; inconclusive = weak or mixed curves; inactive = no such curve, though single readings can be large; an effect the other way counts as inactive or inconclusive.

Tests used:
[1] = target: Cytochrome P450 2D6 (Homo sapiens) (UniProt P10635); assay: Cytochrome P450 Family 2 Subfamily D Member 6 (CYP2D6) small molecule antagonists: luciferase reporter qHTS assay (AID 1671196); note: nearly all actives have a fitted effect of over 50% in size; note: potency is the fitted concentration of half-maximal effect
Method in brief: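 CYP2D6 activity was followed as luminescence from its luciferin product after a 1 h NADPH-driven reaction at room temperature. Enzyme-substrate mix and compound were pre-incubated for 10 min, and the signal was read 20 min after adding detection reagent.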

[2] = target: Voltage-gated inwardly rectifying potassium channel KCNH2 (Homo sapiens) (UniProt Q12809); assay: Human Ether-a-go-go-Related Gene (hERG) channel small molecule antagonists: fluorescence cell-based qHTS assay (AID 1671200); note: nearly all actives have a fitted effect of over 50% in size; note: potency is the fitted concentration of half-maximal effect
Method in brief: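 Quantitative HTS in hERG-U2OS cells: thallium entry through the channel reports activity, read as continuous 480/540 nm fluorescence over 2 min after stimulus addition.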

[3] = target: Cytochrome P450 3A4 (Homo sapiens) (UniProt P08684); assay: Cytochrome P450 Family 3 Subfamily A Member 4 (CYP3A4) small molecule antagonists: luciferase reporter qHTS assay (AID 1671201); note: nearly all actives have a fitted effect of over 50% in size; note: potency is the fitted concentration of half-maximal effect
Method in brief: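 Inhibition of CYP3A4 is measured as loss of light: the enzyme converts a proluciferin substrate to luciferin, detected luminescently. Reaction ran 1 h at room temperature with NADPH regeneration after a 10 min compound preincubation.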

[4] = target: Acetylcholinesterase (Homo sapiens) (UniProt P22303); assay: Acetylcholinesterase (AChE) small molecule antagonists: enzyme-based qHTS assay (AID 1347397; calls by dose curve; note: nearly all actives have a fitted effect of over 55% in size; note: potency is the fitted concentration of half-maximal effect); settings: Potency: AChE enzyme activity inhibition; outcome: AChE enzyme activity inhibition
Method in brief: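 In this quantitative HTS, compounds from the Tox21 10K collection were preincubated 30 min at ambient temperature with recombinant human AChE dispensed at 50 mU/mL. Hydrolysis of acetylthiocholine was then followed for 10 min by DTNB colour development.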

[5] = target: Cytochrome P450 2C19 (Homo sapiens) (UniProt P33261); assay: Cytochrome P450 Family 2 Subfamily C Member 19 (CYP2C19) small molecule antagonists: luciferase reporter qHTS assay (AID 1671197); note: nearly all actives have a fitted effect of over 65% in size; note: potency is the fitted concentration of half-maximal effect
Method in brief: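 Enzyme-substrate mix with proluciferin substrate (P450-Glo CYP2C19 system) preincubated with compounds 10 min at room temperature; NADPH regeneration solution added, 37C for 1 h; detection reagent stops reaction, luminescence read after 20 min. Ketoconazole positive control.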

[6] = target: Cytochrome P450 1A2 (Homo sapiens) (UniProt P05177); assay: Cytochrome P450 Family 1 Subfamily A Member 2 (CYP1A2) small molecule antagonists: luciferase reporter qHTS assay (AID 1671199); note: nearly all actives have a fitted effect of over 50% in size; note: potency is the fitted concentration of half-maximal effect
Method in brief: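 Luminescence from luciferin formed by CYP1A2 from a proluciferin substrate, read 20 min after detection reagent. Compound was pre-incubated 10 min with enzyme-substrate, and reaction started with NADPH regeneration solution for 1 h at room temperature; furafylline control.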

[7] = target: Acetylcholinesterase (Homo sapiens) (UniProt P22303); assay: Acetylcholinesterase (AChE) small molecule antagonists: enzyme-based qHTS assay with human liver microsomes (AID 1347399; calls by dose curve; note: nearly all actives have a fitted effect of over 60% in size); settings: Potency: qHTS inhibition; outcome: qHTS inhibition
Method in brief: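 Recombinant human AChE (50 mU/mL in the enzyme mix) and human liver microsomes (0.25 mg/mL final) were preincubated with compound and NADPH (0.25 mg/mL final) for 30 min at 37 C. Acetylthiocholine/DTNB was then added; thiocholine was read colorimetrically after 10 min at room temperature.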

[8] = target: Cytochrome P450 2C9 (Homo sapiens) (UniProt P11712); assay: Cytochrome P450 Family 2 Subfamily C Member 9 (CYP2C9) small molecule antagonists: luciferase reporter qHTS assay (AID 1671198); note: nearly all actives have a fitted effect of over 50% in size; note: potency is the fitted concentration of half-maximal effect
Method in brief: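 P450-Glo proluciferin substrate with CYP2C9 enzyme; 10 min RT preincubation, then NADPH regeneration 1 h at 37C; luciferin detection reagent 20 min RT, luminescence in relative luminescence units.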

Measured: Potency

Cytochrome P450 2C9 (Homo sapiens), sequence (P11712 whole entry, looked up): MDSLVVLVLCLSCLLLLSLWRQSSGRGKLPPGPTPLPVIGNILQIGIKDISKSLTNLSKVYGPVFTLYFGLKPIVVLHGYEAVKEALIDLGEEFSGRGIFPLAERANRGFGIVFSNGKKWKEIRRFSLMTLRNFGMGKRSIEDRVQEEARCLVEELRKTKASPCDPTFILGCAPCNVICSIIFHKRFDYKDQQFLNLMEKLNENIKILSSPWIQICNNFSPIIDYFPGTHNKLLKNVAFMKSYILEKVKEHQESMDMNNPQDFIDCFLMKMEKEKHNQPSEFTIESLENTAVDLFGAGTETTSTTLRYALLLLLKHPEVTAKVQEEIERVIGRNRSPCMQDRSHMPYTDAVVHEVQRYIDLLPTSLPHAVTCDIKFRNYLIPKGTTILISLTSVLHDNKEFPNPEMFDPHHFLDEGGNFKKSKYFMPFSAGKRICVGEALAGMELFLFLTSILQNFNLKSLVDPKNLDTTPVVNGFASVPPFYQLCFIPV
Cytochrome P450 2C19 (Homo sapiens), sequence (P33261 whole entry, looked up): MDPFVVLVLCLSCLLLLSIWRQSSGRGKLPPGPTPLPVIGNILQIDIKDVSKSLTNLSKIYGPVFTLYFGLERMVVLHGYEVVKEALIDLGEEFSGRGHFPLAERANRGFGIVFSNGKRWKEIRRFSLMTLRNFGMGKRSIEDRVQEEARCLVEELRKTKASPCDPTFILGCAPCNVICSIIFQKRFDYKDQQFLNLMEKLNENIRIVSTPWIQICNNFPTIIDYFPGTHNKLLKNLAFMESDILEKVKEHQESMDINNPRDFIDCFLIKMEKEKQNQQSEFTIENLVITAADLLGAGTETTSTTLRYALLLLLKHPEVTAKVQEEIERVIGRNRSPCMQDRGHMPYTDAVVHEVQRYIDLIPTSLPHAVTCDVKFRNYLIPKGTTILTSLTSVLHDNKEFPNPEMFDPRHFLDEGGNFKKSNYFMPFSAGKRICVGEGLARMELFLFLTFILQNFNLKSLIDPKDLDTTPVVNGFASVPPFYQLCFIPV
Voltage-gated inwardly rectifying potassium channel KCNH2 (Homo sapiens), sequence (Q12809 whole entry, looked up): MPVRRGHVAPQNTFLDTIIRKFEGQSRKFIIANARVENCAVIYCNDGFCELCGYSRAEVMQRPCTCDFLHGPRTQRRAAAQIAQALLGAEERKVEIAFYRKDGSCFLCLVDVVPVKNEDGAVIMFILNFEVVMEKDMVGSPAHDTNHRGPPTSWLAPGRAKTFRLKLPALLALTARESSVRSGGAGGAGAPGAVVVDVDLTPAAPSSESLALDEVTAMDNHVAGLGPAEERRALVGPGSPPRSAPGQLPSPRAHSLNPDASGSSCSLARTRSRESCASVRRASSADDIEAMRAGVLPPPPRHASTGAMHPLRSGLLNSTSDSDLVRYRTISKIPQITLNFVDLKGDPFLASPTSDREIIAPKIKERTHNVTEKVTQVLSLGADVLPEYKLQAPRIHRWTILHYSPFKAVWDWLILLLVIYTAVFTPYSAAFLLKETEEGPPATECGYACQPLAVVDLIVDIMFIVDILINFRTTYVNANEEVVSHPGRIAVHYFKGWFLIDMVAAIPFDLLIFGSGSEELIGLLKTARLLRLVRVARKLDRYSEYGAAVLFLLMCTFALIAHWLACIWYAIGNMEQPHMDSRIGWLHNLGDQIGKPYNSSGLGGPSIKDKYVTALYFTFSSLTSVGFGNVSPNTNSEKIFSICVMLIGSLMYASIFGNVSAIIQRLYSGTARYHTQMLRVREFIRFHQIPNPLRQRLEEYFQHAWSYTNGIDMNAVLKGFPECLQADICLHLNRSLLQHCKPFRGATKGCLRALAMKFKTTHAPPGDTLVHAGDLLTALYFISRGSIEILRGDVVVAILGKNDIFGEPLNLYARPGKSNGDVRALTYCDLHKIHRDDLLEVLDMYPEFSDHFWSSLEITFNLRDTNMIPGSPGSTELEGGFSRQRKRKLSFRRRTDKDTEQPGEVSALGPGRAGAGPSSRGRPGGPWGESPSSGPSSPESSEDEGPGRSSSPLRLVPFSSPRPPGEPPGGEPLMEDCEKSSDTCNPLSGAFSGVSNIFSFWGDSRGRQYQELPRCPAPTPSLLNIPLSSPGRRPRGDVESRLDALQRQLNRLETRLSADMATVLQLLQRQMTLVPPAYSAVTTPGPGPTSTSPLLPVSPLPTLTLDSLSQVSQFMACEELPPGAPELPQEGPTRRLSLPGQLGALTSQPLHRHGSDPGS
Acetylcholinesterase (Homo sapiens), sequence (P22303 whole entry, looked up): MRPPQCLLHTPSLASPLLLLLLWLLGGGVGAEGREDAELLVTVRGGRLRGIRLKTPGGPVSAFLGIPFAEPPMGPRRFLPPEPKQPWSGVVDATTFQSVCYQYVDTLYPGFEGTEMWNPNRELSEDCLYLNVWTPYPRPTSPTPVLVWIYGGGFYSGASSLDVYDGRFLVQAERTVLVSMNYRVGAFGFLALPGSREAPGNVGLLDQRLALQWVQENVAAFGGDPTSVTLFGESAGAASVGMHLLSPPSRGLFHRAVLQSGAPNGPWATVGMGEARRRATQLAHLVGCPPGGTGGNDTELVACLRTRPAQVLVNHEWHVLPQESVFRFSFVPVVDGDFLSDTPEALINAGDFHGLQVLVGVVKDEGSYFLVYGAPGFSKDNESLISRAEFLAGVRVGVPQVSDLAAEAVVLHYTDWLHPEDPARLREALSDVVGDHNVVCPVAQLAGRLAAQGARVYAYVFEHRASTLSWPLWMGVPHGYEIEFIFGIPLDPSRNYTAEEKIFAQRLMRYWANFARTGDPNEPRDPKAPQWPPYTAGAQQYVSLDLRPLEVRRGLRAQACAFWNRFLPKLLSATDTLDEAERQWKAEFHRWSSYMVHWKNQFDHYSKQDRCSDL
Cytochrome P450 1A2 (Homo sapiens), sequence (P05177 whole entry, looked up): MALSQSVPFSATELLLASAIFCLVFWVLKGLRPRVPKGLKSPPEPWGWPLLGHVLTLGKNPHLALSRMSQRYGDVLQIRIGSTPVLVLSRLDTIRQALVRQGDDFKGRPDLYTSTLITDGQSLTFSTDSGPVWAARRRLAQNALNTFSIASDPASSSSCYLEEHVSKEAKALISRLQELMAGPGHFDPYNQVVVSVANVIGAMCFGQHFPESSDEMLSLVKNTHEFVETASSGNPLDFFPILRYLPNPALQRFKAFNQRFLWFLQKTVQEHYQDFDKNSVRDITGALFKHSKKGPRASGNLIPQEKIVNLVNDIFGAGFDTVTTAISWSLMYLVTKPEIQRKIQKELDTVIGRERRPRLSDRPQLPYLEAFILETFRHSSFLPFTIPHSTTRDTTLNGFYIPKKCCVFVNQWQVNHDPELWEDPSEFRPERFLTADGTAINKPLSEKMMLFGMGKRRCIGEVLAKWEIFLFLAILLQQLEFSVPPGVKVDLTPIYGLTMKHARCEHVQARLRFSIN
Cytochrome P450 3A4 (Homo sapiens), sequence (P08684 whole entry, looked up): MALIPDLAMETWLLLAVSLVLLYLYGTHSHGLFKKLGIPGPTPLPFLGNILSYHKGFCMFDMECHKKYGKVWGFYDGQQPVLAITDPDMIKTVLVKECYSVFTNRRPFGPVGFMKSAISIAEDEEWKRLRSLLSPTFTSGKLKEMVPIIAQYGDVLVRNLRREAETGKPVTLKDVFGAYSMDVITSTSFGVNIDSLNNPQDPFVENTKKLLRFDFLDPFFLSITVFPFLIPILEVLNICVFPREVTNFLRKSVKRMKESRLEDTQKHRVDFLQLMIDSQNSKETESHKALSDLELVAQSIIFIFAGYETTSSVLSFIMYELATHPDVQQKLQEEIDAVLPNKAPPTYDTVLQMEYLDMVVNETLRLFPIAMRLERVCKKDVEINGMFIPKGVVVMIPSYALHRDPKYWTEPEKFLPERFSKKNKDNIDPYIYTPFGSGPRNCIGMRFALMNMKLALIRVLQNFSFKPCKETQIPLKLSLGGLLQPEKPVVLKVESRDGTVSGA
Cytochrome P450 2D6 (Homo sapiens), sequence (P10635 whole entry, looked up): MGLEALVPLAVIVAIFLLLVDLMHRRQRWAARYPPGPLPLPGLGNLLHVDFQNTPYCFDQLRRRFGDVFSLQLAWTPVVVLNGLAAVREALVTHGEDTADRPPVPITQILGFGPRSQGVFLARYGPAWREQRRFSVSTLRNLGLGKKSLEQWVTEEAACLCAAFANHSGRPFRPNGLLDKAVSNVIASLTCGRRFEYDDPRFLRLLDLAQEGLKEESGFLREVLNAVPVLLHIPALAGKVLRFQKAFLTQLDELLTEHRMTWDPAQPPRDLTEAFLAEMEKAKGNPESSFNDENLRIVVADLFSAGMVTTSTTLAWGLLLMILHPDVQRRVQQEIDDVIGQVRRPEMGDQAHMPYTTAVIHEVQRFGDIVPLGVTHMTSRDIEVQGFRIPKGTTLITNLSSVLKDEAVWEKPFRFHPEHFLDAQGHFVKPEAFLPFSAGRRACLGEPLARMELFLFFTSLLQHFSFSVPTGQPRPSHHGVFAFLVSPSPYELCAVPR

C[N+]1(C)CCCCC1
inactive: [1] | [2] | [3]

Cn1c(N)nc2c3cccnc3ccc21
active: [1] 12 µM | [6] 16.9 µM
inactive: [4] | [5]

CCCC(C)C1(CC)C(=O)N=C(S)NC1=O (stereo not given)
inactive: [2]

N[C@@H](Cc1ccc(Oc2cc(I)c(O)c(I)c2)c(I)c1)C(=O)O
active: [8] 11 µM
not listed: [3] | [4]
inactive: all other assays above

O=C(NC(O)C(Cl)(Cl)Cl)NC(O)C(Cl)(Cl)Cl (stereo not given)
not listed: [5] | [8]
inactive: all other assays above

ClCCCCCCCl
active: [5] 39.9 µM | [6] 35.6 µM
not listed: [7]
inactive: all other assays above

CCc1cc(OC)c(C[C@H](C)N)cc1OC
active: [1] 4.16 µM | [6] 20.9 µM
inactive: [8] | [2]

CC[C@@H](CO)NC(=O)[C@@H]1C=C2c3cccc4[nH]cc(c34)C[C@H]2N(C)C1
inactive: [7] | [2] | [3]

CCC1(c2cccc(O)c2)CCCCN(C)C1 (stereo not given)
active: [1] 15.5 µM
inactive: [5] | [6] | [2] | [3]

CCOC(=O)C(SP(=S)(OC)OC)c1ccccc1 (stereo not given)
active: [4] 71 µM | [1] 44.8 µM | [5] 0.283 µM | [8] 1.26 µM | [6] 3.17 µM | [3] 2.83 µM

COc1ccc(CN2CCNCC2)c(OC)c1OC
inactive: [4] | [7] | [2]

Oc1ccc2c3c1O[C@H]1[C@@H](O)C=C[C@H]4[C@@H](C2)NCC[C@@]341
inactive: [5] | [8] | [6] | [2] | [3]

N#CC(Br)(Br)C(N)=O
active: [1] 71 µM
inactive: [6] | [2]

CCOC(=O)C(Cl)Cc1cc(-n2nc(C)n(C(F)F)c2=O)c(F)cc1Cl (stereo not given)
active: [5] 5.64 µM | [6] 28.3 µM | [2] 24.5 µM | [3] 35.6 µM
inactive: [4] | [7]

COc1cc(CC(C)N)cc(OC)c1OC (stereo not given)
active: [6] 43.2 µM
not listed: [1] | [3]
inactive: all other assays above

CCOC(=O)NC(C)(C)Cc1ccc(Cl)cc1
active: [5] 4.36 µM | [8] 15.5 µM | [6] 6.45 µM
not listed: [1]
inactive: all other assays above

Cc1ccc2cc(C)ccc2c1
not listed: [6] | [7]
inactive: all other assays above

CC1NCCOC1c1ccccc1 (stereo not given)
not listed: [1] | [3]
inactive: all other assays above

CCC(=O)OC1(c2ccccc2)CCN(C)CC1
inactive: [5] | [6] | [3]
active: [1] 37.5 µM

CN1C(=O)COc2c(C(=O)NC3CN4CCC3CC4)cc(Cl)cc21 (stereo not given)
not listed: [4] | [7]
inactive: all other assays above

Cc1cccc2sc3nncn3c12
inactive: [4] | [8] | [2]
active: [1] 15.9 µM | [6] 31.7 µM | [3] 20 µM

C[C@@H](N)[C@@H](O)c1ccccc1
inactive: [8] | [6] | [2] | [3]
active: [1] 17.4 µM | [5] 21.9 µM

CC1=C2[C@H]3OC(=O)[C@@H](C)[C@@H]3CC[C@@]2(C)C=CC1=O
inactive: [4] | [7] | [5] | [6] | [2]

CCC(C(N)=O)N1CCCC1=O (stereo not given)
inactive: [4] | [7] | [8] | [6] | [2]

COc1ccc2c(C(=O)c3ccc(Cl)cc3)c(C)n(CC(=O)O)c2c1
not listed: [5] | [8]
inactive: all other assays above
